FLuc modulator: firefly luciferase modulation, counter-screen for miR-21 project; P08659; purified FLuc, Km substrates, luminescence inhibition; Potency, µM (top dose mostly 57.5 µM), for the others: at the highest dose activity change, negative = inhibition, hits mostly inhibitors; 360,000 compounds, 6.9% hits; AID 588342;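 further: plate controls were vehicle for no effect and reference inhibitor for full effect; nearly all actives have a fitted effect of over 55% in size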
Target sequence (P08659 whole entry, looked up): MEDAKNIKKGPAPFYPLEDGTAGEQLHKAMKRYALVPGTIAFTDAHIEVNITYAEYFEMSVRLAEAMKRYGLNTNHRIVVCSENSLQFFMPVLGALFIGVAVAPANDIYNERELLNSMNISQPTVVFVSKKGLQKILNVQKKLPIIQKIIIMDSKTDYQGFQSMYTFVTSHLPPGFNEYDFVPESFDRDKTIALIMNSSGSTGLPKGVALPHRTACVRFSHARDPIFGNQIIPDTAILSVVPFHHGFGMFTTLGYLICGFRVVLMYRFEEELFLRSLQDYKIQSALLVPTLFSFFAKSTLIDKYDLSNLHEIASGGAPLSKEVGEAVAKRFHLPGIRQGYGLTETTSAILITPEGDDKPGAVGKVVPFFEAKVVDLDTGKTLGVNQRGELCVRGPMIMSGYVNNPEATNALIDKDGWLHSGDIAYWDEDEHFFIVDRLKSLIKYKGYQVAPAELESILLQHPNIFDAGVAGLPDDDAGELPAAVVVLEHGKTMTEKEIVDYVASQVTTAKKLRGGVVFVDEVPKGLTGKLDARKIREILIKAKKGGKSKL
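Purified P. pyralis luciferase (10nM final) with 10uM D-luciferin and 10uM ATP (Km levels) in 50mM Tris acetate pH 7.5, 10mM Mg acetate, 0.01% Tween-20, 0.05% BSA; qHTS 6-point titration, ~60 µM downward; luminescence read.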
ELG1 genotox: inducers of genotoxicity in HEK293T ELG1-luciferase cells. HEK293T ELG1-luciferase reporter, luminescence, 16 h. Potency, µM (top dose mostly 46 µM), for the others: at the top dose activity change, positive = activation, most hits filed as activators. 330,000 compounds, 1.3% hits; further: % of control where 0% means no effect; nearly all actives have a fitted effect of over 60% in size
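Quantitative HTS format in 1536-well plates. HEK293T ELG1-luciferase reporter cells receive test compound and are incubated 16 hr at 37 °C, 5% CO2; ONE-Glo added, 30 min room temperature, then luminescence read.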
Rab9 prom act: activators of Rab9 promoter; AID 485297; Potency, µM (top dose mostly 9.22 µM), inactives show top-dose activation, negative = inhibition, actives largely listed as activators; Huh7 Rab9 promoter-luciferase reporter, luminescence, 24 h; 320,000 compounds, 2.8% hits; further: % of control where 0% means no effect; nearly all actives have a fitted effect of over 60% in size
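Huh7 cells stably carrying Rab9 promoter–luciferase reporter, plated 1500 cells/well, compound added after 2 h and incubated 24 h at 37 °C; luciferase luminescence then read after 10 min with detection reagent.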
NPC1 promoter act: activates the NPC1 promoter; 320,000 compounds, 2.4% hits; Potency, µM (top dose mostly 9.22 µM), without a hit: at the top dose activation, hits mostly activators; Huh7 NPC1 promoter luciferase reporter, 24 h; AID 485313; further: % of control where 0% means no effect; nearly all actives have a fitted effect of over 60% in size
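NPC1 promoter–luciferase Huh7 cells; 24 h compound; luminescence.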
SMN2 splice enh: increases expression of the SMN2 splice variant. HEK293 SMN2-luciferase splicing reporter, luminescence, 30-36 h. Potency, µM (series often up to 46.1 µM), for inactives: top-dose activity change, positive = activation, usual class: activators. 210,000 compounds, 2.8% hits. AID 1458; further: % of control where 0% means no effect; nearly all actives have a fitted effect of over 55% in size
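qHTS luciferase splicing reporter: luminescence rises when SMN2 exon 7 is included in transfected HEK293 cells. Compound exposure lasted 30-36 h at 37C, with 4.5 mM final sodium butyrate as control, followed by a ONE-Glo read.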
Active calls of the source: *; [ ] = dose if it differs, or a comment. Sampled rows, rich in hits. Any-hit rate of the full collection: about 7.4%. The call rests on the fitted dose curve; in most records, active means well fitted curve in the direction sought with a large enough effect; inconclusive means small, poorly fitted or top-dose-only effect, or another doubt; inactive means no such curve, though single readings can be large; an effect the other way counts as inactive or inconclusive. Potency means the concentration at half of the fitted maximal effect.

Results for CSc1ccccc1NC(=O)Nc1cccc(F)c1 ?
FLuc modulator: 21.3µM*; ELG1 genotox: 1.3%; Rab9 prom act: inconclusive; NPC1 promoter act: 15.6%

Results for Cc1cc(C)c(C#N)c(SCc2ccccc2)n1 ?
FLuc modulator: -0.3%; ELG1 genotox: 3.3%; Rab9 prom act: -3.3%; NPC1 promoter act: -0.4%; SMN2 splice enh: 4.0%

How did O=C(COc1ccc(Cl)cc1Cl)NC1CCSC1=O (stereo unspecified) do in these assays?
FLuc modulator: 10.7µM*; ELG1 genotox: 16.4µM*; Rab9 prom act: 3.55µM*; NPC1 promoter act: inconclusive; SMN2 splice enh: inconclusive

Results for C=C1C=C(C(F)F)n2ncc(C(=O)NCCc3ccccc3Cl)c2N1 ?
FLuc modulator: 12.4%

What do the screens show for `CCOC(=O)C1(CCCc2ccccc2)CCN(S(=O)(=O)N(C)C)CC1`?
FLuc modulator: 0.2%; ELG1 genotox: -10.8%; Rab9 prom act: -0.8%; NPC1 promoter act: 1.3%

Results for O=C(Cc1ccccc1)NCC(=O)Nc1cccc(Cl)c1 ?
FLuc modulator: -0.2%; ELG1 genotox: 3.5%; Rab9 prom act: -3.4%; NPC1 promoter act: -1.5%

Results for O=C(COC(=O)c1c2c(nc3ccccc13)CCCCC2)c1ccc(Cl)s1 ?
FLuc modulator: 13.5µM*; ELG1 genotox: -9.1%; Rab9 prom act: 13.0%; NPC1 promoter act: 0.9%; SMN2 splice enh: 0.5%

How did CNc1ncnc2c1cnn2-c1ccc(C)c(C)c1 do in these assays?
FLuc modulator: 10.7µM*

What do the screens show for `CCOC(=O)c1c(C)[nH]c(C)c1S(=O)(=O)N1CCCC(C(=O)Nc2ccccc2OCC)C1` (stereo unspecified)?
FLuc modulator: -6.4%

Results for CC(C)(C)c1ccc(C(=O)Nc2ccc(NC(=O)c3ccco3)cc2)cc1 ?
FLuc modulator: 0.8%; ELG1 genotox: 2.3%; Rab9 prom act: -0.1%; NPC1 promoter act: -3.1%; SMN2 splice enh: -1.5%

Results for CNc1ccc(O)cc1 ?
SMN2 splice enh: 8.0%

Results for COc1cccc(Nc2ncnc3nc[nH]c23)c1 ?
FLuc modulator: 19µM*; ELG1 genotox: 13.0%; Rab9 prom act: inconclusive; NPC1 promoter act: inconclusive; SMN2 splice enh: 12.6µM*

Results for CC(C)c1ccc2oc(=O)cc(CN3CCCCC3)c2c1 ?
FLuc modulator: 1.4%; ELG1 genotox: -1.6%; Rab9 prom act: 2.0%; NPC1 promoter act: -1.5%

How did CC1=C(C(=O)Nc2ccc(CC(=O)NCc3ccc(OC(C)C)cc3)cc2)SCCO1 do in these assays?
FLuc modulator: 2.69µM*; ELG1 genotox: 9.2µM*; Rab9 prom act: 11.5%; NPC1 promoter act: inconclusive

How did Cc1ccc(N(C(=O)CNC(=O)c2ccco2)C(C(=O)NC2CCCCC2)c2ccncc2)cc1F (stereo unspecified) do in these assays?
FLuc modulator: 1.1%; ELG1 genotox: 5.0%; Rab9 prom act: 0.2%; NPC1 promoter act: 0.3%

What do the screens show for `CN1CCN(CCCOc2ccc(-c3ccccc3)cc2)CC1`?
FLuc modulator: 19µM*; ELG1 genotox: inconclusive; Rab9 prom act: inconclusive; NPC1 promoter act: 2.82µM*

What do the screens show for `Cc1sc(NC(=O)c2ccc(Cl)s2)c(C(N)=O)c1C`?
FLuc modulator: 2.39µM*; ELG1 genotox: 1.64µM*; Rab9 prom act: inconclusive; NPC1 promoter act: inconclusive; SMN2 splice enh: 10µM*

What do the screens show for `O=C(NC(=S)Nc1ccccc1)c1cccs1`?
FLuc modulator: 16.9µM*; ELG1 genotox: inconclusive; Rab9 prom act: inconclusive; NPC1 promoter act: 2µM*

Results for O=C(O)c1ccc(Cn2nnc3sc4c(c3c2=O)CCCC4)cc1 ?
FLuc modulator: 13.5µM*; ELG1 genotox: inconclusive; Rab9 prom act: inconclusive; NPC1 promoter act: 28.8%; SMN2 splice enh: 5.2%

Results for O=C(O)CSCc1cccc2ccccc12 ?
SMN2 splice enh: -5.7%[9.22 µM]

Results for Cc1c(CC(=O)NCCC(=O)O)c(=O)oc2cc3oc4c(c3cc12)CCCC4 ?
FLuc modulator: 16.9µM*; ELG1 genotox: -17.2%; Rab9 prom act: -1.1%; NPC1 promoter act: 3.5%

What do the screens show for `CCOc1ccc(/C=N/n2c(-c3ccccc3)n[nH]c2=S)cc1`?
FLuc modulator: 0.6%; ELG1 genotox: -2.6%; Rab9 prom act: -3.4%; NPC1 promoter act: -0.7%

How did Cc1cc2ccccn2c1C(=O)Nc1ccc(Cl)cc1 do in these assays?
FLuc modulator: inconclusive; ELG1 genotox: inconclusive; Rab9 prom act: inconclusive; NPC1 promoter act: 12.6%; SMN2 splice enh: 13.8%

Results for CC(C)c1ccc(NC(=O)c2cccc3c2C(=O)N(C2CCCCC2)C3)cc1 ?
FLuc modulator: inconclusive; SMN2 splice enh: -6.2%

What do the screens show for `CS(=O)(=O)N(CC(=O)N1CCCCCC1)c1cccc(F)c1`?
FLuc modulator: 1.9%; ELG1 genotox: -3.1%; Rab9 prom act: 4.3%; NPC1 promoter act: -6.0%

How did O=C1CCCC/C1=C\Nc1ccc(O)cc1 do in these assays?
FLuc modulator: inconclusive; ELG1 genotox: inconclusive; Rab9 prom act: 15.2%; NPC1 promoter act: 10.5%; SMN2 splice enh: inconclusive

What do the screens show for `N/C(=N\OC(=O)c1ccc(Cl)cc1)c1ccc(Cl)cc1`?
FLuc modulator: 3.01µM*; ELG1 genotox: inconclusive; Rab9 prom act: inconclusive; NPC1 promoter act: inconclusive; SMN2 splice enh: inconclusive

What do the screens show for `COc1ccc(CNC(=O)c2ccc(-c3ccccc3)cc2)cc1OC`?
FLuc modulator: 2.0%; ELG1 genotox: 2.2%; Rab9 prom act: -0.3%; NPC1 promoter act: -3.6%; SMN2 splice enh: -32.2%

What do the screens show for `Cc1ccc(C(=O)c2sc(Nc3ccccc3)c(S(=O)(=O)c3ccccc3)c2N)c(C)c1`?
FLuc modulator: 1.8%

How did COc1ccc(/C=C/C(=O)Nc2ccccc2C(=O)NCC(c2ccc(OC)cc2)N(C)C)cc1 (stereo unspecified) do in these assays?
FLuc modulator: 10.7µM*; ELG1 genotox: 6.4%; Rab9 prom act: 20.6%; NPC1 promoter act: 17.4%

What do the screens show for `Cc1ccc(Cl)cc1NC(=O)c1cnn2c(C(F)F)cc(-c3ccccc3)nc12`?
FLuc modulator: 0.2%

How did Cn1cc(C(=O)N/N=C/c2ccc(Br)c([N+](=O)[O-])c2)c2ccccc21 do in these assays?
FLuc modulator: 0.3%; ELG1 genotox: inconclusive; Rab9 prom act: -3.8%; NPC1 promoter act: -0.4%

Results for O=C(N/N=C/c1ccccc1OC(F)F)C1=COCCO1 ?
FLuc modulator: -19.7%; ELG1 genotox: 7.1%; Rab9 prom act: 10.2%; NPC1 promoter act: 8.0%; SMN2 splice enh: 22.7%

Results for Cn1c(N/N=C/c2ccccc2)nc2sc3c(c2c1=O)CCC3 ?
FLuc modulator: 15.1µM*; ELG1 genotox: 1.3%; Rab9 prom act: -2.2%; NPC1 promoter act: 0.7%; SMN2 splice enh: -26.5%

Screening data from PubChem BioAssay.
